The values that follow come from PubChem BioAssay AID1224860 (National Center for Advancing Translational Sciences (NCATS), 2016).

The structures appear in SMILES notation. Results filed as inconclusive are left out. Values without a mark were called inactive. Calls of active or inactive are those of the source. Calls follow the shape of the dose curve; as a rule, active = well fitted cell-killing curve with a large enough effect; inconclusive = small, poorly fitted or top-dose-only effect; inactive = flat fitted curve, though single readings scatter.

The assay can be described thus: Compound cytotoxicity measured by an ATP content assay as a counter-screen for lead compounds in human iPSC derived neural progenitor cells (hNPCs). Particulars: human iPSC-derived NPC viability, ATP luminescence; series mostly up to 46.1 µM; activity, negative = cytotoxicity: at the top concentration. In short, it runs like this:
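Viability read as luminescent ATP content, 10 min at RT after reagent. Compound incubation of 6, 24 or 72 h on human iPSC-derived neural progenitors pre-cultured 16–20 h; values are percent inhibition.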
For orientation: The purpose of a counterscreen is to sort out artefacts and off-target activity.
Take `C[C@H](NC(=O)C(=O)Nc1ccccc1C(C)(C)C)C(=O)N[C@@H](CC(=O)O)C(=O)COc1c(F)c(F)cc(F)c1F`: the “activity, negative = cytotoxicity” value is -0.979%. For the compound `O=C1c2ccccc2C(=O)c2c1ccc(O)c2O`, the “activity, negative = cytotoxicity” value was -12.2%.

On to `N[C@H](CSC(c1ccccc1)(c1ccccc1)c1ccccc1)C(=O)O`, for which the “activity, negative = cytotoxicity” value is -15.9%. On the same count and under the same terms, under `CCCCCNC(=O)N1CCC(CN(Cc2ccc(Cl)cc2)Cc2ccc([N+](=O)[O-])s2)C1` (stereo unspecified) stands 1.44%; under `O=C1NC(=O)C(=Cc2ccc(-c3ccc(F)cc3)o2)S1`, -16.4%; under `Cc1cc(O)c2c(c1)C(=O)c1cc(O)cc(O)c1C2=O`, -12.6%. As to `O=C(c1ccccc1)c1ccc2n1CCC2C(=O)O` (stereo unspecified), the “activity, negative = cytotoxicity” value was 6.4%. With `O=C(O)c1cc([N+](=O)[O-])ccc1NCCCc1ccccc1`, the “activity, negative = cytotoxicity” value is -8.18%. For `CNC1[C@H](O)C(O[C@@H]2C(O)C(O[C@H]3O[C@H]([C@@H](C)NC)CC[C@H]3N)[C@@H](N)C[C@H]2N)OC[C@]1(C)O` (stereo partly specified), the “activity, negative = cytotoxicity” value is 2.79%. Take `CC1(C)Cc2c(sc(NC(=S)NC(=O)c3ccccc3)c2C(=O)O)CO1`: the “activity, negative = cytotoxicity” value was 2.96%. As for `CCCCCCCC/C=C/C(=O)O`, the “activity, negative = cytotoxicity” value is -7.84%. `O=C(Nc1ccc(C(=O)O)c(O)c1)c1ccccc1`: the “activity, negative = cytotoxicity” value is -7.98%.

`Oc1cc(O)cc(/C=C/c2ccc(O)c(O)c2)c1`: the Potency was 7.74 µM (active). Take `O=S(=O)(O)CCSSCCS(=O)(=O)O`: the “activity, negative = cytotoxicity” value was -10.7%. Regarding `Nc1nc2ccc([N+](=O)[O-])cc2s1`, the “activity, negative = cytotoxicity” value is 1.04% [at 88.3 µM]. `O=C(Oc1ccccc1)c1cccc(C(=O)Oc2ccccc2)c1`: the “activity, negative = cytotoxicity” value is -3.83% [at 96.3 µM]. As for `O=C(O)[C@@H](c1ccc(OCc2ccc3ccccc3n2)cc1)C1CCCC1`, the “activity, negative = cytotoxicity” value was 1.28%.

On to `CN(C)c1ccc2cc(C(=O)N[C@@H](CCCN=C(N)CCl)C(=O)NCc3ccccc3)ccc2c1`, for which the “activity, negative = cytotoxicity” value was -7.42%. As to `COc1cc(NC(C)CCCN)c2ncccc2c1` (stereo unspecified), the “activity, negative = cytotoxicity” value was 5.35%. In the case of `O=S(=O)(O)c1ccc2nc(-c3ccccc3)[nH]c2c1`, the “activity, negative = cytotoxicity” value is -7.27%.

Regarding `Cc1c(C(=O)O)c(O)cc2c1C(=O)c1c(O)c([C@@H]3O[C@H](CO)[C@@H](O)[C@H](O)[C@H]3O)c(O)c(O)c1C2=O`, the “activity, negative = cytotoxicity” value was -12%. In the case of `NC(=O)c1cccc2[nH]c(-c3ccc([C@H]4CCCN4)cc3F)nc12`, the Potency was 4.35 µM (active). In the case of `O=C1c2ccccc2-[n+]2ccc3c([nH]c4ccccc43)c21`, the Potency was 2.18 µM (active). `CC(=O)Oc1cccc2c1C(=O)c1c(OC(C)=O)cc(C(=O)O)cc1C2=O`: the “activity, negative = cytotoxicity” value was -0.702%.

`O=c1cc(-c2ccccc2)oc2cc(O)cc(O)c12`: the “activity, negative = cytotoxicity” value was -13.1%.

`CC(=C(CCOC(=O)C(C)C)SSC(CCOC(=O)C(C)C)=C(C)N(C=O)Cc1cnc(C)nc1N)N(C=O)Cc1cnc(C)nc1N`: the “activity, negative = cytotoxicity” value was -13.1%. With `Nc1ccc2c(c1)CN1C(=O)c3ccccc3C1=N2`, the Potency was 6.73 µM (active). As for `O=C(O)c1ccccc1Nc1cccc(C(F)(F)F)c1`, the “activity, negative = cytotoxicity” value was -6.8%. `Cc1nc(N)sc1-c1ccnc(Nc2ccc(N3CCOCC3)cc2)n1`: the “activity, negative = cytotoxicity” value was -15%.

`C=CCCCCCCCCC(=O)O`: the “activity, negative = cytotoxicity” value was 2.42%. In the case of `CN(C)c1ccc(/C=C2\C(=O)Nc3ccccc32)cc1`, the Potency is 8.69 µM (active).
